Laboratory results taken from paper PMC7862700, “An all-to-all approach to the identification of sequence-specific readers for epigenetic DNA modifications on cytosine”.

Tests used:
Assay in all cases: DAPPL (digital affinity profiling via proximity ligation, sequencing); 10 mM Tris-HCl pH 7.5, 50 mM NaCl, 1 mM DTT, 4% glycerol, room temperature, 30 min; GST-TFs on glutathione beads, 16-mer random dsDNA library, 0.1% formaldehyde crosslink after washing; high values mean tight binding
FEV = target: T1, FEV (Homo sapiens, UniProt Q99581 1-238); details: protein: recombinant; tags: N-terminal GST; dsDNA, one strand shown
T1 sequence: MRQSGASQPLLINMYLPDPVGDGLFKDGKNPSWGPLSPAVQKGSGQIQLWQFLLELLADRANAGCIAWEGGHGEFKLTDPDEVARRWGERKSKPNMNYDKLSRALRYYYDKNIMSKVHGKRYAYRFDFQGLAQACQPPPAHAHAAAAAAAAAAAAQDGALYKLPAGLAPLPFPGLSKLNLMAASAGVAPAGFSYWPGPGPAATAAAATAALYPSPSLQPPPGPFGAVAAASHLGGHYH
How it was run: (§1)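 After expression in yeast as GST fusions, human transcription factors were bound to glutathione beads, DNA-barcoded and mixed with a tag-only sample. The pools were incubated with 200 nmole of a 16-mer random double-stranded DNA library in Tris/NaCl/DTT/glycerol buffer (30 min, room temperature), washed and crosslinked with 0.1% formaldehyde. Proximity ligation with BsaI/T4 ligase ran for 1 h at 37 °C, before PCR amplification and sequencing on an Illumina NextSeq500. Binding signal is a hexamer's read frequency for a factor divided by its frequency for the tag-only sample.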

ETV5 = ETV5 (Homo sapiens, UniProt P41161 1-510); details: protein: recombinant; tags: N-terminal GST; dsDNA, one strand shown
How it was run: as §1

HSF1 = HSF1 (Homo sapiens, UniProt Q00613 1-529); details: protein: recombinant; tags: N-terminal GST; chain copies: 3; dsDNA, one strand shown
How it was run: as §1

SPIC = target: T2, SPIC (Homo sapiens, UniProt Q8N5J4 1-248); details: protein: recombinant; tags: N-terminal GST; dsDNA, one strand shown
T2 sequence: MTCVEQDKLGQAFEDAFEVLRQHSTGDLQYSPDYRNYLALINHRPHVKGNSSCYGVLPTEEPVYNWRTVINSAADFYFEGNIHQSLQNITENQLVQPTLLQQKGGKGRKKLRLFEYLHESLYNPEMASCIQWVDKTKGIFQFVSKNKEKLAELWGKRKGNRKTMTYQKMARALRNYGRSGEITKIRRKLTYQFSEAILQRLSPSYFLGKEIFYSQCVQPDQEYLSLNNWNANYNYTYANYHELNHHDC
How it was run: as §1

ELF4 = ELF4 (Homo sapiens, UniProt Q99607 1-663); details: protein: recombinant; tags: N-terminal GST; dsDNA, one strand shown
How it was run: as §1

ELK4 = target: T3, ELK4 (Homo sapiens, UniProt P28324-2 1-405); details: protein: recombinant; tags: N-terminal GST; dsDNA, one strand shown
T3 sequence: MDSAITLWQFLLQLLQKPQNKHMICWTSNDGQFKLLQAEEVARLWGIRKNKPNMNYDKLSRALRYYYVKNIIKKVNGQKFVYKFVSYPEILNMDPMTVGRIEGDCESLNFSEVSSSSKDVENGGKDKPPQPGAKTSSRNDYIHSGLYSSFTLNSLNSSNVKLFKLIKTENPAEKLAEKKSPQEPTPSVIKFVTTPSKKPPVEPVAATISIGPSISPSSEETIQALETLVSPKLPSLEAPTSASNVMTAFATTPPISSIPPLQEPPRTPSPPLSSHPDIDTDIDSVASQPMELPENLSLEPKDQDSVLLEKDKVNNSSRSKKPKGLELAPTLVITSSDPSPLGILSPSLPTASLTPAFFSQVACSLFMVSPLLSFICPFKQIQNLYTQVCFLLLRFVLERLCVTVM
How it was run: as §1

ETV2 = target: T4, ETV2 (Homo sapiens, UniProt O00321 1-342); details: protein: recombinant; tags: N-terminal GST; dsDNA, one strand shown
T4 sequence: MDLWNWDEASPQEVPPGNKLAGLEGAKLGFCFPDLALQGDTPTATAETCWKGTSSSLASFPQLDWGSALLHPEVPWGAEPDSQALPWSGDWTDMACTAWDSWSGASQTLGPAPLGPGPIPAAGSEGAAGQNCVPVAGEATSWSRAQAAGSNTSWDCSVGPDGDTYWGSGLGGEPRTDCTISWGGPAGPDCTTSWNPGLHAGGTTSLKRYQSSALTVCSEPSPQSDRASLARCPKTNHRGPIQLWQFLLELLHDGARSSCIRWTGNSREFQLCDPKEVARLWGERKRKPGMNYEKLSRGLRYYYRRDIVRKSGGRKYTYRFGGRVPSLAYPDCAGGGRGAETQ
How it was run: as §1

ELF3 = target: T5, ELF3 (Homo sapiens, UniProt P78545 1-371); details: protein: recombinant; tags: N-terminal GST; dsDNA, one strand shown
T5 sequence: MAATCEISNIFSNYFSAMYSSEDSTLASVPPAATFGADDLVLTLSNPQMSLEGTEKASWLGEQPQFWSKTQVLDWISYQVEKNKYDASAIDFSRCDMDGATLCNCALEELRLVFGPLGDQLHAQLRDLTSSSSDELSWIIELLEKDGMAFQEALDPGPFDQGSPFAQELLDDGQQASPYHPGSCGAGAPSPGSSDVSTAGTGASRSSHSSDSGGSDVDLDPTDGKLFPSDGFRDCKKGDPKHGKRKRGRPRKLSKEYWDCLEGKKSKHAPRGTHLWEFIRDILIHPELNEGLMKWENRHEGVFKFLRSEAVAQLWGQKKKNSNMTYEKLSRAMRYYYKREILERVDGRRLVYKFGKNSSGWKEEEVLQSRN
How it was run: as §1

CRX = CRX (Homo sapiens, UniProt O43186 1-299); details: protein: recombinant; tags: N-terminal GST; dsDNA, one strand shown
How it was run: as §1

Sequence of CRX (O43186 whole entry): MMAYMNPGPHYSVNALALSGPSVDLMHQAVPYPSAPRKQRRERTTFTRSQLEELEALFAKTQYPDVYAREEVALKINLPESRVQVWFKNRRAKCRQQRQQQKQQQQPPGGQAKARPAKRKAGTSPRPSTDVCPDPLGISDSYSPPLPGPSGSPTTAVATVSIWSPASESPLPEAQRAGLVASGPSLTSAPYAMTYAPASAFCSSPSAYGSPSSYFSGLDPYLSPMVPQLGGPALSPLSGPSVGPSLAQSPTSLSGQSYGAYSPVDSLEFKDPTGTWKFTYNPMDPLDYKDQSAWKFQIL
Sequence of ETV5 (P41161 whole entry): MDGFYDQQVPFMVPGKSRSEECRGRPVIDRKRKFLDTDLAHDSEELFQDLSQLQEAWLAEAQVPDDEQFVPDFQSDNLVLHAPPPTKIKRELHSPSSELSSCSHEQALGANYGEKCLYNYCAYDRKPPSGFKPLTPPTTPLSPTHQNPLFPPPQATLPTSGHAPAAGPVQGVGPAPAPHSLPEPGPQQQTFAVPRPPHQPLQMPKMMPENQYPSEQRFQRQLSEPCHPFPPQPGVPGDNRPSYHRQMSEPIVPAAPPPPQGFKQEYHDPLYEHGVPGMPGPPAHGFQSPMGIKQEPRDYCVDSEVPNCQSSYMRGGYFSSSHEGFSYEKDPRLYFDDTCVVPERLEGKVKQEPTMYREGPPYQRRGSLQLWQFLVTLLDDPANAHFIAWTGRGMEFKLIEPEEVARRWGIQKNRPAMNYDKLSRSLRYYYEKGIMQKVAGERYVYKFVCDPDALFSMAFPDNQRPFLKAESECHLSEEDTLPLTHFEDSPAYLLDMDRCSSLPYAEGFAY
Sequence of ELF4 (Q99607 whole entry): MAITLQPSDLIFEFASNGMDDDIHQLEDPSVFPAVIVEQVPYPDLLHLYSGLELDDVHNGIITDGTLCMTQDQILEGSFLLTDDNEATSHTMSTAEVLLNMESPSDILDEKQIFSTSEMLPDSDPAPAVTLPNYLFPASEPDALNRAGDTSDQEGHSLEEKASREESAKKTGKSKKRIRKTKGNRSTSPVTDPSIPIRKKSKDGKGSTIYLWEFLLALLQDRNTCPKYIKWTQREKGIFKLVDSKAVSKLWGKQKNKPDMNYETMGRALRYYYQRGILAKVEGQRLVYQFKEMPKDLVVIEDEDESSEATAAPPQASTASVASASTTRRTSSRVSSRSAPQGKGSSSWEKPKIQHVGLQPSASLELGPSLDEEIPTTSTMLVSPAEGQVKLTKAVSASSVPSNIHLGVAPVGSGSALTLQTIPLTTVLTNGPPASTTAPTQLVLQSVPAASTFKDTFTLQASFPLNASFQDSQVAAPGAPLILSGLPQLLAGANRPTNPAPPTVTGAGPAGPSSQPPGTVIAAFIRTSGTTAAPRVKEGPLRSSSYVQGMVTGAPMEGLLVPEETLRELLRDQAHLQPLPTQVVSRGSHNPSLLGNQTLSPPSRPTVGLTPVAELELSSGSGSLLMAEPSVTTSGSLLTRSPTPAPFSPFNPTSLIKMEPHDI
Sequence of HSF1 (Q00613 whole entry): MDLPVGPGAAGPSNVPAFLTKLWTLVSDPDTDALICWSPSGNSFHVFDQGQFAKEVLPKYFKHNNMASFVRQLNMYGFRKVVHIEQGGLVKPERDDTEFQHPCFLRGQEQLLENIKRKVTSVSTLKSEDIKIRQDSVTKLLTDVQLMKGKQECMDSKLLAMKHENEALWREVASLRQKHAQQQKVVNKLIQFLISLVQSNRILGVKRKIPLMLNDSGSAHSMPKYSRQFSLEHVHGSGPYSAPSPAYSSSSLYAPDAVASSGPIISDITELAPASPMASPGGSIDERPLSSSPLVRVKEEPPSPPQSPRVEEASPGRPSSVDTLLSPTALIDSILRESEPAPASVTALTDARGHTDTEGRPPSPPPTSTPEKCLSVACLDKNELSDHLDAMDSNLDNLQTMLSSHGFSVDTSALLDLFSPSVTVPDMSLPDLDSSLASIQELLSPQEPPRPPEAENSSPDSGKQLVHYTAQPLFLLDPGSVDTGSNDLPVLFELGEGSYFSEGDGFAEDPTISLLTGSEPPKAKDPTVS

AATCTT
binding signal (FEV): 1.29 fold enrichment (6-mer frequency, TF over GST control)
binding signal (ETV5): 1.35 fold enrichment (6-mer frequency, TF over GST control)
binding signal (HSF1): 2.17 fold enrichment (6-mer frequency, TF over GST control)
binding signal (SPIC): 1.38 fold enrichment (6-mer frequency, TF over GST control)
binding signal (ELF4): 1.31 fold enrichment (6-mer frequency, TF over GST control)
binding signal (ELK4): 1.36 fold enrichment (6-mer frequency, TF over GST control)
binding signal (ETV2): 1.38 fold enrichment (6-mer frequency, TF over GST control)
binding signal (ELF3): 1.4 fold enrichment (6-mer frequency, TF over GST control)
binding signal (CRX): 2.54 fold enrichment (6-mer frequency, TF over GST control)
